Values joined by “and” are separate entries in the source; they are usually repeats but may differ in a detail not shown here. Equal values may be shown once. Records with an inconclusive call do not appear. Some structures have more than one record in an assay (separate samples or runs), and their calls can disagree. Active and inactive are the calls of the source. Unless noted, calls follow the shape of the dose curve; as a rule, active = well fitted curve in the direction sought with a large enough effect in the repeat runs; inconclusive = weak or mixed curves; inactive = no such curve, though single readings can be large; an effect the other way counts as inactive or inconclusive.
Columns and labels:
[1] = qHTS assay to identify small molecule agonists of the estrogen related receptor signaling pathway with the pleiotropic PPARgamma coactivator (PGC) (AID 1224823)
Method in brief: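 Luminescence readout (One-Glo, 30 min RT) from PGC/ERR cell line treated 18 h at 37 C with pin-tool-delivered DMSO compound solutions; cells plated 6 h before dosing. Quantitative HTS format.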

[2] = qHTS assay to identify small molecule antagonists of the estrogen related receptor (ERR) signaling pathway from Tox21 library - cell viability counter screen (AID 1224834); also: nearly all actives have a fitted effect of over 30% in size; also: potency is read from the fitted curve at half-maximal effect
Method in brief: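 Seeded ERR cells were rested 6 h at 37 C/5% CO2 before compounds, positive and negative controls or DMSO were added. Incubation continued for 17.5 h, and viability was then quantified by CellTiter-Fluor fluorescence.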

[3] = target: Luciferin 4-monooxygenase (Photinus pyralis) (UniProt P08659); test: qHTS assay to identify small molecule inhibitors of firefly luciferase (AID 1224835); also: nearly all actives have a fitted effect of over 25% in size; also: potency is read from the fitted curve at half-maximal effect
Method in brief: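 Biochemical qHTS: compounds run as interplate titrations against purified firefly enzyme, with D-luciferin and ATP each at its KM concentration. Light output recorded by CCD imaging.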

[4] = qHTS assay to identify small molecule agonists of the constitutive androstane receptor (CAR) signaling pathway - cell viability counter screen (AID 1224836); also: nearly all actives have a fitted effect of over 45% in size; also: potency is read from the fitted curve at half-maximal effect
Method in brief: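 HepG2-CYP2B6-hCAR, 2500 cells/well, 4 h pre-incubation; cpd 15 conc + PK11195 0.75 uM final; 23 h, 37 C/5% CO2; CellTiter-Fluor, fluorescence.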

[5] = qHTS assay to identify small molecule antagonists of the constitutive androstane receptor (CAR) signaling pathway - cell viability counter screen (AID 1224837); also: nearly all actives have a fitted effect of over 45% in size; also: potency is read from the fitted curve at half-maximal effect
Method in brief: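 To flag cytotoxic false antagonists, HepG2 hCAR/CYP2B6-2.2kb cells were treated 23 hr with 15-concentration compound series and 50 nM CITCO at 37 C/5% CO2; CellTiter-Fluor fluorescence was the measured end point.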

[6] = target: Nuclear receptor subfamily 1 group I member 3 (Homo sapiens) (UniProt Q14994); test: qHTS assay to identify small molecule agonists of the constitutive androstane receptor (CAR) signaling pathway (AID 1224839); also: nearly all actives have a fitted effect of over 15% in size; also: potency is read from the fitted curve at half-maximal effect;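 as to activation: HepG2 cells stably carrying human CAR and a CYP2B6 luciferase reporter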
Method in brief: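 HepG2-CYP2B6-hCAR cells, 2500/well, 4 h pre-incubation; compounds 15 conc.; PK11195 0.75 uM final; 24 h, 37 C/5% CO2; ONE-Glo luciferase read.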

[7] = qHTS assay to identify small molecule antagonists of the estrogen related receptor signaling pathway with the pleiotropic PPARgamma coactivator (PGC) from Tox21 10K library - cell viability counter screen (AID 1224840; active = well fitted cell-killing curve with a large enough effect in the repeat runs, not every such curve was filed as active; also: nearly all actives have a fitted effect of over 40% in size; also: potency is read from the fitted curve at half-maximal effect)
Method in brief: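 Seeded PGC/ERR cells (2,000/well, 6 h, 37 C/5% CO2) get compound by pin tool; 17.5 h incubation at 37 C; CellTiter-Fluor added, 30 min, fluorescence measured.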

[8] = qHTS assay to identify small molecule antagonists of the estrogen related receptor signaling pathway with the pleiotropic PPARgamma coactivator (PGC) from Tox21 10K library (AID 1224841; call rule not given here; also: actives are mostly falling curves and most rising ones were filed inactive; nearly all actives have a fitted effect of over 50% in size; also: potency is read from the fitted curve at half-maximal effect)
Method in brief: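 Test chemicals dissolved in DMSO were applied to pre-incubated (6 h) PGC/ERR cells at 2,000 cells/well for an 18 h, 37 C treatment; reporter luminescence was then read using One-Glo.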

[9] = target: Thyrotropin receptor (Homo sapiens) (UniProt P16473); test: qHTS assay to identify small molecule agonists of the thyroid stimulating hormone receptor (TSHR) signaling pathway (AID 1224843; calls by dose curve; also: nearly all actives have a fitted effect of over 45% in size)
Method in brief: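 HEK293/TSHR, 800 cells/well; cpd 30 min RT; add cAMP-d2 + anti-cAMP-cryptate, 1 h RT; fluorescence read on plate reader. 15-pt titration, n=3.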

[10] = qHTS assay to identify small molecule agonists of the hypoxia (HIF-1) signaling pathway - cell viability counter screen (AID 1224844; calls by dose curve; also: nearly all actives have a fitted effect of over 50% in size; also: potency is read from the fitted curve at half-maximal effect)
Method in brief: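 HRE-bla ME-180; 0.5% dFBS; cpd 17 h, 37C, 5% CO2; CellTiter-Glo lum., 30 min RT, post-FRET read, same wells.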

[11] = qHTS assay to identify small molecule agonists of H2AX (AID 1224845; active = well fitted activation curve with a large enough effect in the signal ratio in the repeat runs, not every such curve was filed as active; the % refers to the signal ratio)
Method in brief: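 Wild-type CHO-K1 cells, plated overnight, exposed 3hr at 37C to 15 concentrations (0.76% DMSO final). Lysed, then HTRF anti-pH2AX (S139) cryptate and anti-H2AX-d2 antibodies, 24 hr room temperature; 665/620 nm emission read.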

[12] = qHTS assay to identify small molecule agonists of H2AX - cell viability counter screen (AID 1224847; calls by dose curve; also: nearly all actives have a fitted effect of over 30% in size; also: potency is read from the fitted curve at half-maximal effect)
Method in brief: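 Cells plated first: CHO-K1, 1000 per well in 10% FBS medium, incubated overnight at 37C. Then 15-point compound titration added (final DMSO 0.76%) for 3 hr. Finally CellTiter-Glo added and luminescence read.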

[13] = qHTS assay to identify small molecule antagonists of the estrogen related receptor (ERR) signaling pathway from Tox21 library (AID 1224848); also: nearly all actives have a fitted effect of over 50% in size
Method in brief: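 Compounds dissolved in DMSO are pin-transferred onto ERR reporter cells (2,000 per well) that have settled for 6 h at 37 C. Plates then incubate 18 h at 37 C before ONE-Glo luciferase reagent and a luminescence read 30 min later.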

[14] = qHTS assay to identify small molecule agonists of the estrogen related receptor (ERR) signaling pathway from Tox21 library (AID 1224849; calls by dose curve; also: nearly all actives have a fitted effect of over 15% in size); settings: ERR reporter cell line, ONE-Glo luciferase, 18 h
Method in brief: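 Tox21 compounds tested for ERR agonism in an NTP reporter cell line: 18 h treatment at 37 C, then ONE-Glo luminescence.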

[15] = qHTS RealTime-Glo MT Cell Viability Assay in HepG2 cells - 24 hour (AID 1224867); also: nearly all actives have a fitted effect of over 50% in size
Method in brief: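 HepG2 cells (600/well) were dispensed with RealTime-Glo reagents, incubated 5 h at 37 °C, then treated with compounds in DMSO for up to 40 h. Nonlytic NanoLuc luminescence reflecting viable cells was read at each stated time point.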

[16] = A CellTox Green Cytotoxicity Assay to monitor cytotoxicity in HEK293 cells - 0 hour (AID 1224869); also: nearly all actives have a fitted effect of over 50% in size; also: potency is read from the fitted curve at half-maximal effect
Method in brief: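 Tox21 screen in HEK293: membrane-impermeant cyanine dye fluoresces on binding dead-cell DNA; compound pinned 5 h post-seeding, plates held at 37 C, signal read repeatedly through 40 h.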

[17] = qHTS assay to identify small molecule agonists of the estrogen related receptor signaling pathway with the pleiotropic PPARgamma coactivator (PGC) from Tox21 10K library (AID 1224842); also: nearly all actives have a fitted effect of over 15% in size
Method in brief: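 PGC/ERR reporter cell line, 2,000 cells per well, incubated 6 h at 37 C before 23 nL compound in DMSO was added. After 18 h at 37 C, One-Glo luminescence read following 30 min at room temperature.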

[18] = qHTS assay to identify small molecule agonists of the hypoxia (HIF-1) signaling pathway (AID 1224846; active = well fitted activation curve with a large enough effect in the signal ratio in the repeat runs, not every such curve was filed as active; the % refers to the signal ratio)
Method in brief: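 Reporter induction in HRE-bla ME-180 cells is taken as agonism: cells sit 5 hrs after plating, receive compounds or DMSO only, incubate 17 hrs at 37C under 5% CO2, and are loaded with CCF4-AM for beta-lactamase FRET measurement.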

[19] = qHTS RealTime-Glo MT Cell Viability Assay in HEK293 cells - 32 hour (AID 1224868)
Method in brief: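 HEK293 cells seeded with NanoLuc/prosubstrate reagent, rested 5 h at 37 C, then dosed and kept at 37 C up to 40 h. Nonlytic real-time luminescence from viable cells read at 0, 8, 16, 24, 32 and 40 h.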
% is scaled to controls: 0 for no effect and ±100 for the full control effect.

Thyrotropin receptor (Homo sapiens), sequence (P16473 whole entry, looked up): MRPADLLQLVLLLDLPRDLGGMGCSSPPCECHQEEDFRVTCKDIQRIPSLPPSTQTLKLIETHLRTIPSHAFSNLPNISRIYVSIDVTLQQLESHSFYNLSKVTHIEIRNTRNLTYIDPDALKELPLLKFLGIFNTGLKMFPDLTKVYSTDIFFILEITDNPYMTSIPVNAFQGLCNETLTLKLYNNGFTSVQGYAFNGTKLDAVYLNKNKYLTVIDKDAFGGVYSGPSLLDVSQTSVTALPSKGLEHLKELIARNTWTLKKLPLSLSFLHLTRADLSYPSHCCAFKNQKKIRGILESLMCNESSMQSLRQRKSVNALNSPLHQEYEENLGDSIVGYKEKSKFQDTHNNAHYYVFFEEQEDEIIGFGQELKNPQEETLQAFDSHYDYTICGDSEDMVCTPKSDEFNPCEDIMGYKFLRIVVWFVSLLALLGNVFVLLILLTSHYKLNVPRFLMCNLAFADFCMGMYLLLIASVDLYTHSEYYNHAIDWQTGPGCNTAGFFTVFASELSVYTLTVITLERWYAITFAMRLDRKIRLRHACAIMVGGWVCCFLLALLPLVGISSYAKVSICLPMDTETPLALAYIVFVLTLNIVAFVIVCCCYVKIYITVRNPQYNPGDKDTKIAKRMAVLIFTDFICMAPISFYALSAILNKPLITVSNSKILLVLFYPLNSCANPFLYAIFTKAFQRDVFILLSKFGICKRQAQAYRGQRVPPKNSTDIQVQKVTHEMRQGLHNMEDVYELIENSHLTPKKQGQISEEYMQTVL
Nuclear receptor subfamily 1 group I member 3 (Homo sapiens), sequence (Q14994 whole entry, looked up): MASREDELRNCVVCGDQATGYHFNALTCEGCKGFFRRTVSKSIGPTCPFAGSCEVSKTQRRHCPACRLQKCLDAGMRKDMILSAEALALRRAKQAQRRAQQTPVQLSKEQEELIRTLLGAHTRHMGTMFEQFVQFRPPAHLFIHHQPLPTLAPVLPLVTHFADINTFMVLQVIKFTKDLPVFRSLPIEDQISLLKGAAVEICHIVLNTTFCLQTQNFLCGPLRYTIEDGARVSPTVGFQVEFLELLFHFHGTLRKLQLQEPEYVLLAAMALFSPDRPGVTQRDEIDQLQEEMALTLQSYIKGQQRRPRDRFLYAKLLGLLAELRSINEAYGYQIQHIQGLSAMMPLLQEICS
Luciferin 4-monooxygenase (Photinus pyralis), sequence (P08659 whole entry, looked up): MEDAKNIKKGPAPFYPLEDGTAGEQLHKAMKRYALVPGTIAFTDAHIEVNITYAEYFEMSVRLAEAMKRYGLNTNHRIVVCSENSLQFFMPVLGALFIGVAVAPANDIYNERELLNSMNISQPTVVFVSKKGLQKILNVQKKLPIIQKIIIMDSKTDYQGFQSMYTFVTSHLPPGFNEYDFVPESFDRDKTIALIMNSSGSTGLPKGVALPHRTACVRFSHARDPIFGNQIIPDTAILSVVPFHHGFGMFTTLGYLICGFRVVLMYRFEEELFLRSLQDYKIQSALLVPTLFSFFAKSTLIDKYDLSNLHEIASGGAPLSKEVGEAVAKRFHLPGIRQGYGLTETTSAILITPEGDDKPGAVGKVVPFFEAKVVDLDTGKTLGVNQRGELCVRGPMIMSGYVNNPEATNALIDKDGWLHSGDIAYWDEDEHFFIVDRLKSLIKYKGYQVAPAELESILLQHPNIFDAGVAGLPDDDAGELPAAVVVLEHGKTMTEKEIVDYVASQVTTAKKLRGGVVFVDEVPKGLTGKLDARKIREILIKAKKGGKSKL

Cc1c(OCC(F)(F)F)ccnc1CS(=O)c1nc2ccccc2[nH]1 (stereo unspecified)
active: Potency [6] 30.6 µM and 11.9 µM | activity change, positive = activation ([14]; at 42.5 µM (top of the series)) -8.69%
inactive: outcome [1] | Potency [2] | Potency [4] | Potency [5] | Potency [7] | Potency [8] | Potency [9] | Potency [10] | outcome [11] | Potency [12] | Potency [13] | activity change, positive = activation ([14]; at 92.4 µM (top of the series)) -7.88% | Potency [15] | Potency [16]
35.6 µM (active) and inactive: Potency [3]

COC(=O)CCC(=O)OC
inactive: Potency [2] | Potency [3] | Potency [4] | Potency [5] | Potency [6] | Potency [7] | Potency [8] | Potency [17] | Potency [9] | Potency [10] | outcome [11] | Potency [18] | Potency [12] | Potency [13] | activity change, positive = activation ([14]; at 92.4 µM (top of the series)) 8.82% and 7.51% | Potency [15] | Potency [16]

O=C(Nc1ccc([N+](=O)[O-])cc1Cl)c1cc(Cl)ccc1O
active: Potency [2] 3.86 µM and 1.3 µM | Potency [3] 399 nM and 301 nM | Potency [4] 6.86 µM and 4.61 µM | Potency [5] 5.45 µM and 3.26 µM | Potency [6] 1.54 µM and 820 nM | Potency [7] 2.73 µM | Potency [12] 2.84 µM
inactive: Potency [9] | outcome [11] | Potency [15] | Potency [16]

O=c1oc(=O)c2cc3c(=O)oc(=O)c3cc12
inactive: Potency [2] | Potency [3] | Potency [4] | Potency [5] | Potency [6] | Potency [7] | Potency [8] | Potency [17] | Potency [10] | outcome [11] | Potency [18] | Potency [12] | Potency [13] | activity change, positive = activation ([14]; at 92.4 µM (top of the series)) 1.24% and 2.94% | Potency [15] | Potency [19] | Potency [16]

OC1CCCCCCCCCCC1
inactive and 43.6 µM (active): Potency [16]
inactive: Potency [2] | Potency [3] | Potency [4] | Potency [5] | Potency [6] | Potency [7] | Potency [9] | Potency [10] | outcome [11] | Potency [18] | Potency [12] | Potency [15] | Potency [19]

c1ccncc1
inactive: Potency [2] | Potency [3] | Potency [4] | Potency [5] | Potency [6] | Potency [7] | Potency [9] | Potency [10] | outcome [11] | Potency [18] | Potency [12] | Potency [15] | Potency [16]

O=C1OC2(c3cc(Br)c(O)c(Br)c3Oc3c2cc(Br)c(O)c3Br)c2c(Cl)c(Cl)c(Cl)c(Cl)c21
active: Potency [2] 6.12 µM and 18.6 µM | Potency [3] 40 µM and 24.2 µM | Potency [4] 13.7 µM and 37.1 µM | Potency [5] 19.4 µM and 33.1 µM | Potency [7] 4.86 µM and 29.5 µM | Potency [8] 10.9 µM | Potency [10] 19.5 µM and 29.7 µM | Potency [12] 7.14 µM | Potency [16] 43.7 µM and 26.5 µM
inactive: Potency [6] | Potency [17] | Potency [9] | Potency [18] | Potency [13] | activity change, positive = activation ([14]; at 42.5 µM (top of the series)) -3.67% | activity change, positive = activation ([14]; at 92.4 µM (top of the series)) -28% | Potency [15]

— PubChem BioAssay (Tox21)
